From PubChem BioAssay (EPA / NIEHS)
“And” between values parts separate entries of the source, which are not always exact repeats. Equal entries are not always repeated. The source made the active and inactive calls. The calls were made as follows: active = hit-call score of the fitted dose curve at least 0.9, where 1 is the maximum; inactive = score below 0.9.

Tests used:
[1] = read-out: Monokine induced gamma interferon (MIG), CXCL9 (gene 4283); assay: BSK_KF3CT_MIG: BioMAP Diversity Plus: KF3CT Assay for Monokine induced gamma interferon (MIG) Biomarker Activity (AID 2284248); details: primary human keratinocytes with fibroblasts
Method in brief: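 MIG in dosed human skin co-cultures was measured by ELISA at 24 h, relative to DMSO.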

[2] = read-out: Collagen I, COL1A1 (gene 1277); assay: BSK_hDFCGF_CollagenI: BioMAP Diversity Plus: hDFCGF Assay for Collagen I Biomarker Activity (AID 2284250); details: primary human foreskin fibroblasts
Method in brief: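 Human skin primary fibroblasts dosed with test chemical, harvested at 24 h, Collagen I quantified by ELISA; parallel SRB staining (0.1% SRB after 10% TCA fixation, 560 nm) tracked cytotoxicity.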

[3] = read-out: Interferon-inducible T-cell alpha chemoattractant (ITAC), CXCL11 (gene 6373); assay: BSK_hDFCGF_ITAC: BioMAP Diversity Plus: hDFCGF Assay for Interferon-inducible T-cell alpha chemoattractant (ITAC) Biomarker Activity (AID 2284251); details: primary human foreskin fibroblasts
Method in brief: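 ELISA readout of I-TAC after 24 h chemical exposure; human dermal foreskin fibroblast primary cells. Positive-direction fitting vs DMSO baseline. Parallel SRB total-protein staining (0.1% SRB after 10% TCA fixation, 560 nm) flags cytotoxicity.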

[4] = read-out: Interleukin-8 (IL8), CXCL8 (gene 3576); assay: BSK_KF3CT_IL8: BioMAP Diversity Plus: KF3CT Assay for Interleukin-8 (IL8) Biomarker Activity (AID 2284254); details: primary human keratinocytes with fibroblasts
Method in brief: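 Using parallel SRB-stained cultures to flag overt toxicity, the study quantified IL-8 by ELISA in human keratinocyte–foreskin fibroblast co-cultures 24 h after dosing, with DMSO as negative control and baseline.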

[5] = read-out: Intercellular Adhesion Molecule 1 (ICAM1), ICAM1 (gene 3383); assay: BSK_BE3C_ICAM1: BioMAP Diversity Plus: BE3C Assay for Intercellular Adhesion Molecule 1 (ICAM1) Biomarker Activity (AID 2284278); details: primary human bronchial epithelial cells;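 also: cell-surface ICAM-1 protein level quantified by ELISA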
Method in brief: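 Human primary bronchial epithelial cultures; compound added; 24 h incubation; cell-surface ICAM-1 measured by ELISA; signal increase fitted relative to DMSO negative control.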

[6] = read-out: Interferon-inducible T-cell alpha chemoattractant (ITAC), CXCL11 (gene 6373); assay: BSK_BE3C_ITAC: BioMAP Diversity Plus: BE3C Assay for Interferon-inducible T-cell alpha chemoattractant (ITAC) Biomarker Activity (AID 2284279); details: primary human bronchial epithelial cells
Method in brief: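 ELISA for I-TAC in primary human bronchial epithelial cultures 24 h post-treatment, fitted relative to DMSO baseline in positive direction. Cytotoxicity checked in parallel cultures by sulforhodamine B protein staining.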

[7] = read-out: Epidermal growth factor receptor (EGFR), EGFR (gene 1956); assay: BSK_BE3C_EGFR: BioMAP Diversity Plus: BE3C Assay for Epidermal growth factor receptor (EGFR) Biomarker Activity (AID 2284281); details: primary human bronchial epithelial cells
Method in brief: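 Primary human lung bronchial epithelial cells; compound, 24 h; EGFR measured by ELISA; positive-direction fit vs DMSO baseline.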

[8] = read-out: Collagen I, COL1A1 (gene 1277); assay: BSK_MyoF_CollagenI: BioMAP Diversity Plus: MyoF Assay for Collagen I Biomarker Activity (AID 2284238); details: primary human lung fibroblasts
Method in brief: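 Measured by ELISA: Collagen I from human lung fibroblasts 24 h after compound addition, analysed for signal gain with DMSO as baseline; overt toxicity read from SRB staining of parallel cultures at the same time.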

[9] = read-out: Collagen III, COL3A1 (gene 1281); assay: BSK_MyoF_CollagenIII: BioMAP Diversity Plus: MyoF Assay for Collagen III Biomarker Activity (AID 2284239); details: primary human lung fibroblasts
Method in brief: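 Multiplexed cell assay in lung fibroblasts, harvested at 24 h post-dose. Collagen III detected by ELISA, with positive-direction fitting relative to DMSO vehicle.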

[10] = read-out: Interleukin 2 (IL2), IL2 (gene 3558); assay: BSK_BT_xIL2: BioMAP Diversity Plus: BT Assay for Interleukin 2 (IL2) Biomarker Activity (AID 2284245); details: primary human B cells with PBMC
Method in brief: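 B cell + PBMC co-culture (human primary), compound added, 24 h incubation; secreted IL-2 measured multiplexed on Luminex xMAP; gain-of-signal fit vs DMSO.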

[11] = read-out: Basic fibroblast growth factor (bFGF), FGF2 (gene 2247); assay: BSK_MyoF_bFGF: BioMAP Diversity Plus: MyoF Assay for Basic fibroblast growth factor (bFGF) Biomarker Activity (AID 2284246); details: primary human lung fibroblasts
Method in brief: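 ELISA-measured bFGF level serves as the read-out, taken 24 h after chemical dosing of human lung fibroblasts. Values represent signal gain over the DMSO negative control.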

[12] = read-out: Collagen IV, COL4A1 (gene 1282); assay: BSK_MyoF_CollagenIV: BioMAP Diversity Plus: MyoF Assay for Collagen IV Biomarker Activity (AID 2284247); details: primary human lung fibroblasts
Method in brief: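 Steps: dose human lung fibroblasts; culture 24 h; quantify Collagen IV by ELISA; fit increase versus DMSO control. Parallel SRB total-protein staining (0.1% SRB after 10% TCA fixation, 560 nm) tracks overt cytotoxicity.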

[13] = read-out: Plasminogen activator inhibitor-1 (PAI1), SERPINE1 (gene 5054); assay: BSK_MyoF_PAI1: BioMAP Diversity Plus: MyoF Assay for Plasminogen activator inhibitor-1 (PAI1) Biomarker Activity (AID 2284256); details: primary human lung fibroblasts;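 also: PAI-1 protein level measured by ELISA in fibroblast cultures; PAI-1 read 24 h after compound addition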
Method in brief: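 In this multiplexed primary-cell system, fibroblasts from human lung received compound for 24 h before ELISA detection of PAI-1; overt toxicity was checked by SRB (0.1%, TCA-fixed, 560 nm) in parallel wells.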

[14] = read-out: Interleukin-8 (IL8), CXCL8 (gene 3576); assay: BSK_MyoF_IL8: BioMAP Diversity Plus: MyoF Assay for Interleukin-8 (IL8) Biomarker Activity (AID 2284261); details: primary human lung fibroblasts
Method in brief: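 DMSO-normalised, upward-fitted IL-8 ELISA signal; human lung fibroblasts, 24 h chemical treatment.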

[15] = read-out: Decorin, DCN (gene 1634); assay: BSK_MyoF_Decorin: BioMAP Diversity Plus: MyoF Assay for Decorin Biomarker Activity (AID 2284265); details: primary human lung fibroblasts
Method in brief: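 In this multiplexed fibroblast system, secreted or surface decorin is detected by ELISA one day after dosing, with increases scored against the DMSO vehicle.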

[16] = BSK_MyoF_SRB: Viability Assessment in the BioMAP Diversity Plus: MyoF Assay (AID 2284267); details: primary human lung fibroblasts;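 also: total protein by SRB absorbance in parallel cultures as cytotoxicity measure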
Method in brief: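 Read-out is SRB absorbance at 560 nm, reflecting total protein in parallel lung fibroblast cultures harvested 24 h after compound addition. Cells were TCA-fixed (10%) and stained with 0.1% SRB; activity is referenced to DMSO.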

[17] = read-out: Matrix Metallopeptidase 1 (MMP1), MMP1 (gene 4312); assay: BSK_MyoF_MMP1: BioMAP Diversity Plus: MyoF Assay for Matrix Metallopeptidase 1 (MMP1) Biomarker Activity (AID 2284268); details: primary human lung fibroblasts
Method in brief: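 Fibroblasts from human lung receive compound for 24 h before ELISA quantitation of MMP1. DMSO serves as baseline, and the endpoint is fitted for signal gain.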

[18] = read-out: TIMP metallopeptidase inhibitor 1 (TIMP1), TIMP1 (gene 7076); assay: BSK_MyoF_TIMP1: BioMAP Diversity Plus: MyoF Assay for TIMP metallopeptidase inhibitor 1 (TIMP1) Biomarker Activity (AID 2284269); details: primary human lung fibroblasts
Method in brief: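 ELISA quantified TIMP-1 levels after 24 h dosing of primary human lung fibroblasts, with DMSO as baseline. Parallel SRB total protein staining (0.1% SRB after TCA fixation, 560 nm) flagged overt cytotoxicity.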

Measured: AC50

Cc1cc(C2(c3cc(C)c(O)cc3C)OS(=O)(=O)c3ccccc32)c(C)cc1O
inactive: [1] | [2] | [3] | [4] | [5] | [6] | [7]

CC[Si](OC(C)=O)(OC(C)=O)OC(C)=O
inactive: [1] | [2] | [3] | [4] | [5] | [6] | [7]

NCCNCCN
inactive: [1] | [2] | [3] | [4] | [5] | [6] | [7]

BrC1CCC(Br)C(Br)CCC(Br)C(Br)CCC1Br (configuration not stated)
inactive: [8] | [9] | [11] | [12] | [13] | [14] | [15] | [16] | [18]
active: [10] 25.2 µM | [17] 3.29 µM

CCC(=O)OCc1ccccc1
inactive: [1] | [2] | [3] | [4] | [5] | [6] | [7]

CC(=O)Nc1ccccc1O
active: [9] 0.016 µM
not listed: [1] | [2] | [3] | [4] | [5] | [6] | [7]
inactive: all other assays above

CC(=O)[C@H]1CC[C@H]2[C@@H]3CC=C4C[C@@H](O)CC[C@]4(C)[C@H]3CC[C@]12C
inactive: [1] | [3] | [4] | [5] | [6] | [7]
active: [2] 5.65 µM and 9.87 µM

COc1cc(C=O)ccc1OC(=O)C(C)C
inactive: [1] | [2] | [3] | [4] | [5] | [6] | [7]

Nc1cc([N+](=O)[O-])ccc1O
inactive: [1] | [2] | [3] | [4] | [5] | [6] | [7]

Cc1ccc(Nc2ccc(O)c3c2C(=O)c2ccccc2C3=O)cc1
not listed: [1] | [2] | [3] | [4] | [5] | [6] | [7]
inactive: all other assays above

CCn1c2ccccc2c2cc(N)ccc21
not listed: [1] | [2] | [3] | [4] | [5] | [6] | [7]
inactive: all other assays above

CC(=O)OCCC(C)CC(C)(C)C (configuration not stated)
inactive: [1] | [2] | [3] | [4] | [5] | [6] | [7]

COC(=O)c1ccc(C)cc1
not listed: [1] | [2] | [3] | [4] | [5] | [6] | [7]
inactive: all other assays above

CC(=O)O[C@]1(C(C)=O)CC[C@H]2[C@@H]3C[C@H](C)C4=CC(=O)CC[C@]4(C)[C@H]3CC[C@@]21C
not listed: [1] | [2] | [3] | [4] | [5] | [6] | [7]
inactive: all other assays above
